Laboratory results reported in the supplement of paper PMC10646978.
± gives the standard deviation.

Columns and labels:
Conditions in all cases: modulator concentration 10 µM
[1] = system: RAW-Dual (murine macrophage reporter line); experiment: NF-kB reporter (SEAP) activity fold change vs agonist alone; higher = enhanced NF-kB activity
Procedure, shortened: (§1)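 In 384-well plates holding 50 000 RAW-Dual murine macrophage reporter cells per well, compound at 10 μM final was pre-incubated for 1 hour at 37 °C, after which a PRR agonist was added overnight. Supernatant SEAP read with QUANTI-Blue at 620 nm absorbance reported NF-κB, and Lucia luciferase read with QUANTI-Luc luminescence reported IRF. Fold change values come from dividing each reporter signal by the mean of agonist-only control wells on the same plate, averaged over replicate plates with propagated errors.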

[2] = system: RAW-Dual (murine macrophage reporter line); experiment: IRF reporter (Lucia luciferase) activity fold change vs agonist alone; higher = enhanced IRF activity
Procedure, shortened: as §1

[3] = system: RAW-Dual (murine macrophage reporter line); experiment: viability score (confluency relative to resting cells, overnight) (fraction); higher = more viable, active = viable (0.7 or more)
Procedure, shortened: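 RAW-Dual macrophages in 384-well plates were exposed overnight to compound at 10 μM final. Confluency was imaged with IncuCyte, and two confluency masks were generated with IncuCyte software over all imaged wells. The viability score is confluency expressed relative to resting cells. Compounds were called viable if both masks exceeded 70% of resting cells.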

[4] = agonist: CpG ODN 1826 0.5 ug/mL

SMILES	NF-kB reporter [1, 4]	NF-kB reporter ([1]; agonist: LPS 0.1 ug/mL)	NF-kB reporter ([1]; agonist: MPLA […])	IRF reporter ([2]; agonist: 3'3'-cGAMP 10 ug/mL)	IRF reporter ([2]; agonist: LPS 0.1 ug/mL)	IRF reporter ([2]; agonist: MPLA […])	viability score [3]
CC1=C(O)C(=O)C=C2C1=CC=C1C2(C)CCC2(C)C3CC(C)(C(=O)O)CCC3(C)CCC12C (centres undefined)	0.062 ± 0.0049	0.048 ± 0.0035	0.0885 ± 0.0089	0.0157 ± 0.0014	0.116 ± 0.081	0.071 ± 0.039	0.381 (inactive)
Cc1cc(OC(=O)C2CCCCC2)c2c3c(c(=O)oc2c1)CCC3	0.947 ± 0.094	1.01 ± 0.063	0.968 ± 0.058	0.948 ± 0.042	1.29 ± 0.13	1.13 ± 0.07	1.01 (active)
CN(C)CCC(=O)c1ccccc1	0.736 ± 0.06	0.28 ± 0.032	0.33 ± 0.018	0.155 ± 0.054	0.134 ± 0.0059	0.09 ± 0.0096	0.463 (inactive)
CN1C2CCC1CC(OC(=O)C(CO)c1ccccc1)C2 (centres undefined)	1.23 ± 0.29	1.19 ± 0.083	1.14 ± 0.098	0.91 ± 0.032	1.24 ± 0.15	1.15 ± 0.16	0.986 (active)
CC(=O)CC(c1ccccc1)c1c(OC(C)=O)c2ccccc2oc1=O (centres undefined)	0.865 ± 0.059	0.925 ± 0.11	0.779 ± 0.1	0.908 ± 0.03	1.3 ± 0.1	1.14 ± 0.19	1 (active)
CC(=O)Nc1ccc(C(=O)NCC#CCN(C)C)cc1	0.899 ± 0.04	0.879 ± 0.083	1.07 ± 0.058	1.04 ± 0.057	1.17 ± 0.29	1.3 ± 0.45	1 (active)
COc1cc([C@@H]2c3cc4c(cc3[C@H](O)[C@H]3COC(=O)[C@H]23)OCO4)cc(OC)c1OC [Prestw-782]	2.45 ± 0.14	1.61 ± 0.098	2.69 ± 0.16	0.0908 ± 0.0036	1.48 ± 0.1	1.6 ± 0.31	0.721 (active)
CCC1(c2ccccc2)C(=O)N(Cc2ccccc2)C(=O)N(Cc2ccccc2)C1=O	0.516 ± 0.03	1.08 ± 0.1	0.967 ± 0.056	1.17 ± 0.093	1.25 ± 0.14	1.18 ± 0.11	1.01 (active)
CC[C@@H](C(N)=O)N1CCCC1=O	1.04 ± 0.1	1.05 ± 0.059	0.993 ± 0.056	1.06 ± 0.17	0.88 ± 0.075	0.863 ± 0.15	1 (active)
Cc1cccc(COc2ccc(C=C3C(=O)NC(=S)NC3=O)cc2)c1	0.855 ± 0.07	0.875 ± 0.047	1.14 ± 0.099	0.844 ± 0.056	0.992 ± 0.093	0.969 ± 0.12	0.981 (active)
O=C(O)CCCc1ccc(N(CCCl)CCCl)cc1	1.03 ± 0.17	1.03 ± 0.084	1.11 ± 0.13	0.912 ± 0.027	1.29 ± 0.28	1.08 ± 0.12	0.994 (active)
COC(=O)C1C2C(=O)N(c3ccccc3)C(=O)C12c1ccc(Cl)cc1 (centres undefined)	1.1 ± 0.094	1.11 ± 0.09	1.01 ± 0.037	1.01 ± 0.04	1.03 ± 0.055	1.08 ± 0.11	1 (active)
CCNCC.O=C(O)Cc1ccccc1Nc1c(Cl)cccc1Cl	1.16 ± 0.18	1.08 ± 0.38	0.993 ± 0.058	0.921 ± 0.034	1.21 ± 0.43	1.02 ± 0.11	0.993 (active)
CC(O)(CS(=O)(=O)c1ccc(F)cc1)C(=O)Nc1ccc(C#N)c(C(F)(F)F)c1 (centres undefined)	1.38 ± 0.26	0.966 ± 0.081	0.952 ± 0.053	0.991 ± 0.067	1.05 ± 0.095	1.23 ± 0.17	0.987 (active)
Br.NCCc1cc(O)c(O)cc1O	1.04 ± 0.28	0.911 ± 0.073	1.14 ± 0.08	0.609 ± 0.036	1.32 ± 0.24	1.19 ± 0.19	0.53 (inactive)
O=C1NC(=O)C(=Cc2cccn2-c2ccc(Br)cc2)C(=O)N1	1.09 ± 0.09	0.758 ± 0.06	1.08 ± 0.04	0.876 ± 0.094	0.91 ± 0.14	0.844 ± 0.18	0.997 (active)
N=C(N)NOCCC(N)C(=O)O (centres undefined)	1.02 ± 0.076	1 ± 0.058	1.02 ± 0.03	0.979 ± 0.057	0.938 ± 0.12	0.931 ± 0.13	0.998 (active)
Cl.N=C(N)NN	0.983 ± 0.15	1.02 ± 0.29	0.917 ± 0.064	0.892 ± 0.034	1.38 ± 0.27	1.25 ± 0.21	0.997 (active)
Cc1ccc(C)c2sc(N3CCN(C)CC3)nc12.Cl	0.743 ± 0.18	1.02 ± 0.18	1.07 ± 0.071	0.92 ± 0.032	1.04 ± 0.14	1.19 ± 0.22	0.976 (active)
O=C(O)COc1cc(Cl)c(Cl)cc1Cl	0.993 ± 0.076	0.836 ± 0.11	0.995 ± 0.093	1.02 ± 0.039	1.37 ± 0.18	1.46 ± 0.26	1.04 (active)
Nc1nc(N)nc(NC2CC2)n1	1.47 ± 0.063	1.15 ± 0.1	1.67 ± 0.39	0.614 ± 0.064	0.992 ± 0.24	0.892 ± 0.33	0.987 (active)
CCOc1cc(C=C2N=C(c3cccc(C)c3)OC2=O)ccc1OC(=O)Cc1ccccc1	0.858 ± 0.069	0.959 ± 0.081	0.914 ± 0.057	0.8 ± 0.024	1.19 ± 0.1	0.964 ± 0.12	1.01 (active)
CCC1(c2cccc(O)c2)CCCCN(C)C1.Cl (centres undefined)	0.894 ± 0.13	0.99 ± 0.054	1 ± 0.047	1.08 ± 0.088	0.963 ± 0.043	0.948 ± 0.21	1.01 (active)
O=C1NC(=O)C(C(CC(=O)c2ccccc2)c2ccccc2)C(=O)N1 (centres undefined)	1.04 ± 0.093	0.984 ± 0.076	0.93 ± 0.035	0.942 ± 0.12	1.02 ± 0.045	0.931 ± 0.14	1 (active)
COC(=O)COc1ccc(C=C2C(=O)NC(=S)N(c3cccc(Cl)c3Cl)C2=O)cc1OC	0.959 ± 0.09	1.04 ± 0.086	0.932 ± 0.063	0.909 ± 0.048	1.35 ± 0.12	1.14 ± 0.12	1.01 (active)
O=c1cc(CCl)occ1O	1.18 ± 0.09	0.9 ± 0.09	1.13 ± 0.04	0.948 ± 0.13	0.876 ± 0.11	0.806 ± 0.26	0.999 (active)
Cc1ccccc1C(=O)Nc1cc(Cl)c([N+](=O)[O-])cc1Cl	1.05 ± 0.061	0.897 ± 0.078	0.973 ± 0.029	0.997 ± 0.037	0.996 ± 0.11	0.988 ± 0.21	0.998 (active)
